Laboratory results: article PMC7826789 (International Journal of Molecular Sciences, 2021)

The molecules below were run on CAMK2G. Settings: Compound Concentration (nM):1000.
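Further: KINOMEscan scanMAX binding as percent activity remaining versus control; lower means stronger binding.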

Percent Control, inactive:
COc1ccccc1-c1cc(/C=C2\C(=O)Nc3ncc(Br)cc32)cc(Br)c1O [GW442130X] 100%
CN1CCN(C(=O)c2ccc(NC(=O)Nc3ccc(N(C)c4ccnc(Nc5ccc(CS(C)(=O)=O)cc5)n4)cc3)cc2)CC1.Cl [GW830263A] 100%
Cc1cc(O)cc(C)c1/C=C/c1cncc(C(N)=O)c1 [GW435821X] 100%

The molecules below were run on CAMK4. Settings: Compound Concentration (nM):1000.

Percent Control, inactive:
O=C(Nc1n[nH]c2nc(-c3ccc(O)cc3)c(Br)cc12)C1CC1 [SB-725317] 100%
COc1cccc(-c2c[nH]c3c(N/N=C/c4ccncc4)ncnc23)c1 [GW814408X] 100%
Cl.O=C(O[C@H]1CN[C@H](C#Cc2cc3ncnc(Nc4ccc5c(cnn5Cc5ccccc5)c4)c3s2)C1)N1CCOCC1 [GSK200398A] 100%
CCS(=O)(=O)c1ccc(OC)c(Nc2ncc(-c3cccc(OC)c3)o2)c1 [GW580509X] 100%
COc1ccc2cc(-c3c(-c4ccncc4)nc(-c4ccc(S(C)(=O)=O)cc4C)n3C)ccc2c1 [SB-633825] 87%
COc1ccc(COc2ccc(Cc3cnc(N)nc3N)cc2OC)cc1 [GW632580X] 100%
C[C@@H](Oc1cc(-n2cnc3ccc(OC4CCN(C)CC4)cc32)sc1C(N)=O)c1ccccc1Cl [GSK579289A] 100%
CCS(=O)(=O)c1ccc(OC)c(Nc2ncc(-c3cccc(F)c3)o2)c1 [GW621970X] 100%
COc1cc(N2CCN(C(C)C)CC2)ccc1Nc1nc(Nc2ccc(F)cc2C(=O)NC[C@@H](O)CO)c2cc[nH]c2n1 [GSK1392956A] 57%
COc1cc2ncn(-c3cc(O[C@H](C)c4ccccc4Cl)c(C(N)=O)s3)c2cc1OC [GSK237701A] 100%
Cl.O=C(Nc1ccc(Oc2ccc3[nH]c(NC(=O)c4ccccc4)nc3c2)cc1)Nc1cc(C(F)(F)F)ccc1F [GW709042A] 100%
COc1cc(C)c(N(C)C(=O)CN(C)C)cc1Nc1nc(Nc2cccc(F)c2C(N)=O)c2cc[nH]c2n1 [GSK2219385] 80%
CCc1ccc(Oc2nccc(-c3c(-c4ccc(F)cc4)ncn3C3CCNCC3)n2)cc1 [SB-242719] 100%
CC1=C(C(=O)Nc2ccc3[nH]ncc3c2)C(c2ccc3ccccc3c2)CC(=O)N1 (stereo not drawn) [GSK270822A] 100%
Nc1ncnc2occ(-c3ccc(NC(=O)Nc4cc(C(F)(F)F)ccc4F)cc3)c12 [GW770249X] 100%
O=C1Nc2ccc(C(=O)c3ccco3)cc2C1=Cc1cc(Cl)c(O)c(Cl)c1 [GW406108X] 100%
COc1ccc2[nH]c3c4[nH]c5ccc(OC)cc5c4c4c(c3c2c1)C(=O)NC4=O [GW296115X] 98%
CN(C)CCNC(=O)Nc1ccc(N(C)c2ccnc(Nc3ccc(CS(C)(=O)=O)cc3)n2)cc1.Cl [GW830900A] 100%
Cl.c1ccc(Cc2nc3ccc(Nc4ncnc5ccccc45)cc3[nH]2)cc1 [GR269666A] 100%
COc1ccc2c(-c3ccnc(Nc4cccc(OC(F)(F)F)c4)n3)cnn2n1 [GW810372X] 100%
COc1cccc(-n2ncc3c(N/N=C/c4ccncc4)ncnc32)c1 [GW784752X] 100%
COc1cc(/C=N/Nc2ncnc3[nH]ncc23)ccc1O [GW578748X] 100%
NS(=O)(=O)c1ccc(N/N=C2\C(=O)Nc3ccc(C(=O)NCCc4c[nH]cn4)cc32)cc1 [GW300660X] 100%
NS(=O)(=O)c1ccc(N/N=C2\C(=O)Nc3ccc(-c4cnco4)cc32)cc1 [GW276655] 100%
NS(=O)(=O)c1ccc(Nc2ncc(-c3ccccc3)o2)cc1 [GW572399X] 100%
C/C(Nc1ccc(S(N)(=O)=O)cc1)=C1/C(=O)Nc2ccccc21 [GW335962X] 100%
Cl.O=S1CCN(Cc2ccc(-c3ccc4ncnc(Nc5ccc(OCc6ccccc6)c(F)c5)c4c3)o2)CC1 [GW576924A] 100%
CN(C)c1cc2c(Nc3ccc4c(cnn4Cc4ccccc4)c3)ncnc2cn1 [GW282974X] 100%
CCn1c(-c2nonc2N)nc2c(C#CC(C)(C)O)nc(OCCNC)cc21.Cl [GSK949675] 100%
CC(C)COC(=O)c1ccc2c(c1)/C(=C/Nc1ccc(S(N)(=O)=O)cc1)C(=O)N2 [GW416981X] 100%
CC1=C(C(=O)Nc2ccc3[nH]ncc3c2)C(c2ccc(Cl)c(Cl)c2)CC(=O)N1 (stereo not drawn) [GSK299115A] 100%
NS(=O)(=O)c1ccc(N/N=C2\C(=O)Nc3ccc(Cl)cc32)cc1 [GW280670X] 100%
COc1cc(C=NNc2ncnc3c2cnn3-c2ccccc2)ccc1O [GW513184X] 100%
